Pf apPOL block: Pf-apPOL inhibitors, biochemical, fluorescence | Recombinant Pf-apPOL, molecular beacon fluorescence, 1.5 h | 0.25% of 210,000 active | Plasmodium falciparum apicoplast DNA polymerase (apPOL) | inhibition, % at 10 µM
mHTT CaM bind: mutant huntingtin-calmodulin interaction inhibitors – biochemical, AlphaScreen, primary screen; P42858; AlphaScreen His-mHTT/GST-CaM binding, luminescence; inhibition, % at 15 µM; 3.6% of 190,000 active; AID 1671202, 2021;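 further: 0% = both proteins with DMSO and 100% = one protein alone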
Starred values were filed as active, the others as inactive; nt = no result shown; ! = repeats disagree. Shown is part of a subset that was picked to be rich in hits. No stated cut-off is given here; in the data, active means inhibition above about 50%; inactive means the rest.

SMILES | Pf apPOL block | mHTT CaM bind
O=C1NC(=Nc2ccccc2)S/C1=C/c1ccc(O)c(O)c1 | -13.4 | 43.0
CC1=NN(c2ccccc2)C(=O)/C1=C/c1ccc(Cl)cc1 | 5.6 | 53.0*
NCCc1c(-c2cccs2)[nH]c2ccccc12 | -5.8 | 88.4*
CC1(C)C(C=C(Cl)Cl)C1C(=O)Nc1ccc(S(N)(=O)=O)cc1 (stereo not drawn) | -3.0 | 2.0
Cc1cc(-c2ccccc2)n[nH]1 | 82.8* | 7.3
CCC(C(=O)Nc1cccc(C)n1)c1ccccc1 (stereo not drawn) | -4.9 | -6.4
Cc1ccc(-c2noc(C3CCCN3C(=O)c3cncc(Br)c3)n2)cc1 (stereo not drawn) | -0.2 | -0.4
O=C(c1ccc2c(c1)nc1n2CCCCC1)N1CCN(c2ccccc2)CC1 | -4.9 | 11.1
CNC(=O)c1cc(Nc2nnc(-c3ccc(C)c(S(N)(=O)=O)c3)c3ccccc23)ccc1OC | 6.0 | 26.9
C=CCNC(=O)c1oc2ccc(S(=O)(=O)N3CC(C)CC(C)C3)cc2c1C (stereo not drawn) | -14.5 | 77.0*
CC(=O)N(C)CC(=O)N1N=C(c2ccc(C)c(C)c2)CC1c1ccc(C)cc1 (stereo not drawn) | -2.0 | 58.4*
CC(=O)Nc1cccc(NC(=O)c2ccccc2[N+](=O)[O-])c1 | -10.1 | 0.2
CC(=O)c1ccc(N=Cc2cc(Br)cc(Cl)c2O)cc1 | 45.7 | 5.0
O=C(c1ccc(N2CCNC(c3ccccc3)C2)nc1)N1CCCC1 (stereo not drawn) | -3.5 | 7.4
Cc1cccn2c(=O)c3cc(C(=O)NC(C)c4ccccc4)c(=N)n(Cc4ccco4)c3nc12 (stereo not drawn) | 3.9 | 51.0*
O=C(CCn1ccc(=O)[nH]c1=O)N1CCC(COCc2ccccc2)CC1 | 2.8 | -4.4
CC1(C)CC2(CC(C)(C)N1)OC(=O)N(CCOC13CC4CC(CC(C4)C1)C3)C2(C)O (stereo not drawn) | -3.6 | -0.8
O=C(c1ccco1)c1coc2ccc(O)cc12 | 12.9 | -4.4
O=C(NCc1ccc(F)cc1Cl)C1=C2CCCN2c2ccccc2S1(=O)=O | 0.2 | -4.0
CCCN1CCn2cc(C(=O)N3CCN(c4ccc(Cl)cc4)CC3)nc2C1 | -4.6 | 17.0
CC(C)OCCCNC(=O)C1CCN(c2cnn(C)c(=O)c2)CC1 | -5.9 | -6.6
CCc1ccc(NCN2C(=O)C3=C(CCCC3)C2=O)cc1 | -20.1 | nt
O=C(Nc1nc(-c2ccco2)cs1)c1csc(-c2cnccn2)n1 | 75.5* | 6.0
CCc1ccccc1NC(=O)N1CCc2cn(CCOC)c3cccc(c23)C1 | -4.4 | 14.5
Cc1ccc(C)c(NC(=O)N2CCC3(CC2)Nc2cc(F)ccc2-n2cccc23)c1 | -5.9 | 31.2
SMILES | Pf apPOL block | mHTT CaM bind
CCC(=O)N1CCN(c2nc3c(s2)CC(C(=O)NCc2ccncc2)CC3)CC1 (stereo not drawn) | 0.9 | -2.2
Cc1cccc(NC(=O)c2csc(-c3ccc(N4CCCC4)nc3)n2)c1 | 2.1 | -2.7
O=C(O)c1ccc2nc(-c3cccc(-c4nc5ccc(C(=O)O)cc5[nH]4)c3)[nH]c2c1 | 20.5 | nt
CC(C)c1ccc(C2Nc3ccc4ncccc4c3C3=C2C(=O)CCC3)cc1 (stereo not drawn) | 1.3 | 65.0*
C/C=C/COc1nc2c(c(=O)n(C)c(=O)n2C)n1C | 1.1 | -7.0
O=C(CSc1ccccn1)Nc1ccc(Br)cc1 | 3.1 | -12.0
NC(=O)c1cccc(N=c2oc3c(Cl)cc(Cl)cc3cc2C(N)=O)c1 | 0.6 | 45.0
Cc1ccc(CCNC(=O)CN(C)S(=O)(=O)c2ccc3[nH]c4c(c3c2)CCCC4)cc1 | -2.6 | 59.2*
CC1=C(C(=O)Nc2ccccc2)C(c2ccc(F)cc2)n2c(s/c(=C\c3ccc(C)o3)c2=O)=N1 (stereo not drawn) | -4.4 | 66.0*
Cc1ccnc(NC(c2ccc([N+](=O)[O-])cc2)c2ccc3cccnc3c2O)c1 (stereo not drawn) | -8.4 | 99.8*
COc1ccccc1NC(=O)N1CCC2(CC1)Nc1ccccc1-n1cccc12 | -6.4 | 35.5
CC(NCCC(=O)O)c1ccccc1 (stereo not drawn) | 1.7 | -8.4
O=C(Nc1ccc(N2CCCC2)cc1)c1ccccc1[N+](=O)[O-] | -5.9 | 83.7*
CC1CCc2cc(F)cc3c(O)c(C(=O)NCCCN4CCOCC4)c(=O)n1c23 (stereo not drawn) | -80.0 | 27.0
CC(C)c1noc(-c2cccnc2N2CCCN(C(=O)NCc3cccc(F)c3)CC2)n1 | -7.0 | -2.7
CS(=O)(=O)N(Cc1ccccc1Cl)c1ccc(C(=O)N2CCc3ccccc3C2)cc1 | -1.3 | 97.8*
O=C(Nc1ccccc1)N1CCc2[nH]cnc2C1c1ccncc1 (stereo not drawn) | 1.2 | 1.3
CCN(CC)C(=O)c1cc2c(s1)CCC(C(=O)N1CCN(c3ccccn3)CC1)C2 (stereo not drawn) | -6.3 | 0.2
COc1ccccc1N1CCN(CCNC(=O)Nc2ccccc2C)CC1 | -3.4 | -4.5
Cn1c(N2CCCC(C(=O)NCc3cccnc3)C2)cc(=O)n(C)c1=O (stereo not drawn) | -2.5 | -11.8
Cc1cccc2sc(NC(=O)C(NS(=O)(=O)c3cccs3)C(C)C)nc12 (stereo not drawn) | -5.4 | 13.0
CCn1cc2c3c(cccc31)CN(C(=O)c1ccccc1F)CC2 | -3.4 | 55.7*
CN(C)CCNC(=O)c1cc2c(n1C)CCN(Cc1ccc(F)cc1)C2 | 3.7 | 38.4
NNC(=O)CCn1c2ccc(Cl)cc2c2cc(Cl)ccc21 | 1.3 | -7.7
COc1ccc(-n2nc3c(c2NC(=O)/C=C/c2ccco2)CSC3)cc1 | -9.2 | 77.0*
SMILES | Pf apPOL block | mHTT CaM bind
O=C(Nc1ccccc1NC(=O)c1ccccc1)c1ccccc1 | -18.7 | -5.2
COc1ccc(N2CCN(CC(O)COc3ccc(Cl)c(C)c3)CC2)cc1 (stereo not drawn) | -1.4 | 82.7*
Cc1cccc(N=Cc2cc3c(cc2[N+](=O)[O-])OCO3)c1C | 0.1 | 89.0*
CC(C)(C)CC(C)(C)N=C1Nc2ccc(Cl)cc2NC12C[C@H]1CCC(=O)N3CC[C@@H](C2)[C@@H]13 (stereo partly drawn) | -3.0 | 94.9*
O=C(NC(Nc1ccccc1)C(Cl)(Cl)Cl)c1cccc(Cl)c1 (stereo not drawn) | -1.2 | 23.0
CCN(CC)C(=O)Oc1ccc2c(c1)OC(=Cc1ccc(OC)c(OC)c1OC)C2=O | -6.7 | -7.3
CCOc1cc(C(=O)Nc2ccc([N+](=O)[O-])cc2OC)cc(OCC)c1OCC | 3.0 | 21.6
CCn1c(C2CCN(S(=O)(=O)c3cc(F)cc(F)c3)C2)nc2ccncc21 (stereo not drawn) | -2.7 | 2.1
O=C(NCCc1ccc(F)cc1)c1nnn(-c2ccccc2)c1CSc1ncccn1 | -80.1 | -11.2
Cc1ccc(-n2cc(C(=O)N3CCCC3)c3ccccc3c2=O)cc1C | -6.3 | 10.0
COc1ccc(-n2nc3c(c2NC(=O)c2ccc(C(C)(C)C)cc2)CSC3)cc1 | 3.4 | 100.0*
O=S(=O)(O)c1cccc2cccnc12 | -1.0 | -0.1
O=[N+]([O-])c1ccccc1CN1CCC(O)CC1 | -8.1 | -4.6
COc1ccc(-c2csc(Nc3ccc(C)c(C)c3)n2)cc1F | -4.6 | 52.0*
O=C(Nc1c2c(nn1-c1ccc([N+](=O)[O-])cc1)CS(=O)(=O)C2)c1cc(Cl)ccc1Cl | 3.2 | 5.0
Cc1cc(NC(=O)C2CCCN(c3nnc4cccc(C)n34)C2)ccc1F (stereo not drawn) | -2.0 | 35.5
Cc1ccc(SC[C@H](c2ccccc2)N2CCN(CCc3ccccc3)CCC2=O)cc1 | 5.7 | 100.5*

Screening data: PubChem BioAssay, University of Kansas High Throughput Screening Laboratory
